Measured values reported in PubChem BioAssay.
Unmarked numbers belong to inactive results. For some assays here: Measured potencies and affinities stand elsewhere. Active and inactive are the calls of the source. Unless noted, how the calls were made is not given here.

Legend:
[1] = antimalarial activity against Dd2 strain (AID 2302;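 active means growth inhibition above 50% at the single 2 µM test dose, taken to imply half-maximal potency below 2 µM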;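 further: 0% = DMSO untreated growth and 100% = chloroquine plus artemisinin killed control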); conditions: P. falciparum Dd2 in RBCs, LDH growth readout, 72 h; at 2 µM; stronger effect = higher value
[2] = human hepatoma cell viability loss – ATP luminescence, cytotoxicity control for P. falciparum antimalarial project, primary screen (AID 2303;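 active means inhibition above 50%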;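 further: 0% = DMSO wells and 100% = digitonin-killed cells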); conditions: HepG2 viability, 24-48 h, at 10 µM, stronger effect = higher value
[3] = molecular target: L-lactate dehydrogenase (Plasmodium falciparum (isolate CDC / Honduras)) (UniProt Q27743); test: PfLDH activity inhibition – cell lysate, 3D7 strain, counter-screen for P. falciparum growth inhibition project (AID 2304);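 further: 0% = vehicle and 100% = reference inhibitor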; conditions: P. falciparum 3D7 crude extract, LDH APAD/NBT absorbance; at 2 µM; stronger effect = higher value
[4] = inhibition of 3D7 malaria parasite growth – strain 3D7 (AID 2306);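 further: 0% = DMSO wells and 100% = chloroquine plus artemisinin control wells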; conditions: P. falciparum 3D7 erythrocytic growth, LDH absorbance, 72 h; at 2 µM; stronger effect = higher value
[5] = molecular target: Calcium-dependent protein kinase 1 (Plasmodium falciparum (isolate 3D7)) (UniProt P62344); test: PfCDPK1 kinase inhibitors, biochemical, TCAMS library (AID 1159585; cut-off not given, nearly all actives have IC50 up to about 0.98 µM;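 further: inhibitors leave more ATP so luminescence rises with inhibition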); conditions: recombinant PfCDPK1, Kinase-Glo ATP depletion luminescence
[6] = molecular target: Plasmodium falciparum protein kinase 6 (PK6, PF3D7_1337100) (UniProt Q8IDW1); test: PfPK6 kinase inhibitors, biochemical, TCAMS library (AID 1159586); conditions: recombinant PfPK6, Kinase-Glo ATP depletion luminescence
[7] = molecular target: Protein kinase 7 (PK7), Plasmodium falciparum 3D7 (PF3D7_0213400) (UniProt Q7YTF7); test: inhibition of Plasmodium PK7 catalytic activity – biochemical, TCAMS antimalarial set, Kinase-Glo luminescence (AID 1159587); conditions: recombinant PfPK7, Kinase-Glo ATP depletion luminescence
[8] = molecular target: Calcium-dependent protein kinase 4 (Plasmodium falciparum (isolate 3D7)) (UniProt Q8IBS5); test: PfCDPK4 kinase inhibitors, biochemical, TCAMS library (AID 1159588; cut-off not given, nearly all actives have IC50 up to about 0.91 µM); conditions: recombinant PfCDPK4, Kinase-Glo ATP depletion luminescence
Calcium-dependent protein kinase 4 (Plasmodium falciparum (isolate 3D7)), sequence (Q8IBS5 whole entry, looked up): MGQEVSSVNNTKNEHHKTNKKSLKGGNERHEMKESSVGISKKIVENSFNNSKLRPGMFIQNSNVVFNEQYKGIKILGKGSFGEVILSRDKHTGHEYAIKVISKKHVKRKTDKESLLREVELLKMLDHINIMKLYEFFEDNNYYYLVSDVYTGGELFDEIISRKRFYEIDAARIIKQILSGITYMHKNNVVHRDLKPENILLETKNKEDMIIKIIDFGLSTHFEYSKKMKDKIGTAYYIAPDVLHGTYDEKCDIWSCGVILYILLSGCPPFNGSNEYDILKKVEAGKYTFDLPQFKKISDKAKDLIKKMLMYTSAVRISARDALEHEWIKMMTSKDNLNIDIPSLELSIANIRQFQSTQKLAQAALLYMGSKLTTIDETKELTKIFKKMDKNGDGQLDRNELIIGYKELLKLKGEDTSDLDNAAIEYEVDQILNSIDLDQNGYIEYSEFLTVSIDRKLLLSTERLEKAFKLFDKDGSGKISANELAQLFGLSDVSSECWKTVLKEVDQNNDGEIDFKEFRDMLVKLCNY

L-lactate dehydrogenase (Plasmodium falciparum (isolate CDC / Honduras)), sequence (Q27743 whole entry, looked up): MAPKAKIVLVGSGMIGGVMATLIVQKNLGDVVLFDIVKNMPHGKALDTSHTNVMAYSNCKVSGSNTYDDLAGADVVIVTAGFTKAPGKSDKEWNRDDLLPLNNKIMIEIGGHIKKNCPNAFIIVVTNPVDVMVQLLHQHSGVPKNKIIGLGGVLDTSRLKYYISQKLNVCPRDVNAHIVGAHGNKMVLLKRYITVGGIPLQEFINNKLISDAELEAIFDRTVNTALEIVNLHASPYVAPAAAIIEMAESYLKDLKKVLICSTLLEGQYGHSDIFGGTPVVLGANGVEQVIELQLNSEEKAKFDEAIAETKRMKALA
Protein kinase 7 (PK7), Plasmodium falciparum 3D7 (PF3D7_0213400), sequence (Q7YTF7 1-343): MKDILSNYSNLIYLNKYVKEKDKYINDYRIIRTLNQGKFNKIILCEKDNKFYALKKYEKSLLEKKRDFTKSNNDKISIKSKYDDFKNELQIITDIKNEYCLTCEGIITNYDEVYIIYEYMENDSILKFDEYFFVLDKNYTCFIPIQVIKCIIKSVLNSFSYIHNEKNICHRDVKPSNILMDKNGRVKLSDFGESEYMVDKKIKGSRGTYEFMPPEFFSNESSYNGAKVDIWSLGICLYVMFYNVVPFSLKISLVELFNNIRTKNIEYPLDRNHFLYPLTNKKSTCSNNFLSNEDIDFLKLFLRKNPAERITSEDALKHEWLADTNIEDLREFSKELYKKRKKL
Plasmodium falciparum protein kinase 6 (PK6, PF3D7_1337100), sequence (Q8IDW1 1-305): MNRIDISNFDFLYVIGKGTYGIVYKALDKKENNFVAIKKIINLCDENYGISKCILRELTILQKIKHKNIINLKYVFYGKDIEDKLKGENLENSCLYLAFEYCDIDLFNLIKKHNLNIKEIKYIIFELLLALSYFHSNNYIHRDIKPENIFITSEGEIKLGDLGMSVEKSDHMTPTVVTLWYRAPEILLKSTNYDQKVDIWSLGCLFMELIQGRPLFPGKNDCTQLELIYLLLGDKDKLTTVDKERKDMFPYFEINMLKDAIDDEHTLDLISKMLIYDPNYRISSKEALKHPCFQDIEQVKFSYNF
Calcium-dependent protein kinase 1 (Plasmodium falciparum (isolate 3D7)), sequence (P62344 whole entry, looked up): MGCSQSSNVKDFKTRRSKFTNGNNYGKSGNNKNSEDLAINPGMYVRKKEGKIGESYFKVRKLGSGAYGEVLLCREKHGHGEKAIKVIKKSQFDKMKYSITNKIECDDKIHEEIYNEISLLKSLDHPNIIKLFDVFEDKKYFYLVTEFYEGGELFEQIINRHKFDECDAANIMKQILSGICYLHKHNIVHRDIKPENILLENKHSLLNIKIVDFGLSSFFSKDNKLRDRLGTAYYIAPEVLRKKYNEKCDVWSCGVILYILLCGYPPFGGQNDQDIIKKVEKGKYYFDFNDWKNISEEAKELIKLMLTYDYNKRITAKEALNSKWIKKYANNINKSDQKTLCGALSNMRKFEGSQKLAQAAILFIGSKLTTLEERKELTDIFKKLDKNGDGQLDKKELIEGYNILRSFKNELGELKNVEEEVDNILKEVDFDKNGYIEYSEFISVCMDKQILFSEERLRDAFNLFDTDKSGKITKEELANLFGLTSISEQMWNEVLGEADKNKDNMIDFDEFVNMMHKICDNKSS

Row | Compound | growth inhibition [1] | inhibition [2] | inhibition [3] [%] | growth inhibition [4] | outcome [5] | outcome [6] | outcome [7] | outcome [8]
1 | COc1ccc(CN2CCCN(Cc3cccc(NC(=O)c4ccc(Cl)c(Cl)c4)c3)CC2)cc1 | 19% | 38% | 5 | 86% (active) | inactive | inactive | inactive | inactive
2 | CC(C)n1ncc2c(C(=O)N3CCCCCC3)cc(-c3ccccc3)nc21 | 42% | -12% | 2 | 97% (active) | inactive | inactive | inactive | inactive
3 | N#Cc1ccc(N2C[C@@H](OCc3ccccc3)C[C@H]2C(=O)NCCC(c2ccccc2)c2ccccc2)c2ccccc12 | 96% (active) | 11% | -6 | 93% (active) | inactive | inactive | inactive | inactive
4 | O=C(/C=C/c1cccs1)NCC(NCCCNc1cc(=O)c2ccccc2[nH]1)c1cc(Br)cc(Br)c1 (configuration not stated) | 58% (active) | 0% | 0 | 100% (active) | inactive | inactive | inactive | inactive
5 | O=C1C(c2ccccc2)=C(Nc2ccc([N+](=O)[O-])cc2)c2ccccc21 | 73% (active) | -2% | -2 | 95% (active) | inactive | inactive | inactive | inactive
6 | CC(=O)c1ccc(NC(=O)C2c3ccccc3C(=O)N(CC(C)C)C2c2cccs2)cc1 (configuration not stated) | 51% (active) | 13% | -1 | 99% (active) | inactive | inactive | inactive | inactive
7 | CCOC(=O)c1ccc(NC(=O)NNC(=O)c2ccc(CCN3CCC(c4nc(COCC(F)(F)F)c(-c5ccc(F)cc5)o4)CC3)cc2)cc1 | 67% (active) | 10% | 0 | 103% (active) | inactive | inactive | inactive | inactive
8 | Cc1cc(CNCCCCCCCNCc2ccc(Cl)cc2)ccc1O | 0% | 13% | -4 | 97% (active) | inactive | inactive | inactive | inactive
9 | COc1ccc(S(=O)(=O)NC2CCN(CCNC(=O)Nc3cc(C)nc4ccccc34)C2)cc1 (configuration not stated) | 41% | -2% | 1 | 88% (active) | inactive | inactive | inactive | inactive
10 | CCOc1ccc(Cc2c(C)nc3nc(N)nc(N)c3c2C)cc1 | 7% | 63% (active) | 0 | 91% (active) | inactive | inactive | inactive | inactive
11 | CCCCCc1ccc(N2C(N)=NC(N)=NC2(C)C)cc1 | 1% | 59% (active) | -6 | 95% (active) | inactive | inactive | inactive | inactive
12 | COc1ccc(CCc2ccc(-c3c(C)[nH]c(C)c(Cl)c3=O)cc2)cc1OC | 97% (active) | -5% | -7 | 99% (active) | inactive | inactive | inactive | inactive
13 | COc1ccc2nccc([C@@H](O)CN3CCC(NC(=O)Cn4nc(-c5ccc(C(F)(F)F)cc5)ccc4=O)CC3)c2c1 | 90% (active) | 12% | -3 | 100% (active) | inactive | inactive | inactive | inactive
14 | CC(C)c1ccc(NC(=O)c2cccc(CN3CCCN(Cc4cccc(C#N)c4)CC3)c2)cc1 | 15% | 48% | -5 | 93% (active) | inactive | inactive | inactive | inactive
15 | Cc1ccc([C@@H]2CC(=O)CC(c3ccccn3)[C@H]2[N+](=O)[O-])cc1 (some centres not stated) | 2% | 5% | -1 | 97% (active) | inactive | inactive | inactive | inactive
16 | NC(N)=Nc1nc(-c2cccc(NC(=O)CCCCCCCON3C(N)=NC(N)=NC34CCCCC4)c2)cs1 | 89% (active) | 1% | -8 | 96% (active) | inactive | inactive | inactive | inactive
17 | CC1N=C(N)N=C(N)N1OCc1ccccc1 (configuration not stated) | 72% (active) | 62% (active) | 7 | 94% (active) | inactive | inactive | inactive | inactive
18 | Brc1cccc(Nc2nccc(Nc3ccc(Oc4ccccc4)cc3)n2)c1 | 5% | -6% | -4 | 89% (active) | inactive | inactive | inactive | inactive
19 | O=C(NCCCCNCC(Cc1cccc(O)c1)c1ccccc1)c1ccc(NC(=O)c2ccc(Cl)cc2)cc1 (configuration not stated) | 1% | -1% | 2 | 96% (active) | inactive | inactive | inactive | inactive
